Results reported in PubChem BioAssay (Tox21).
A number with no mark means an inactive call. Activity calls are given as the source filed them. Unless noted, calls follow the shape of the full dose curve. Non-standard residues stand in square brackets, D forms with d. Residues, ends and D or L forms follow the SMILES beside them. pGlu = O=C1CC[C@@H](C(=O)O)N1; Thz = O=C(O)[C@@H]1CSCN1

test system: thyroid hormone receptor (rat, GH3 cells); experiment: qHTS assay to identify small molecule agonists of the thyroid receptor (TR) signaling pathway (AID 743066); settings: GH3.TRE-Luc cells, TR agonist luciferase, 24 h; series mostly up to 83.9 µM; activation: at the top concentration
% is scaled to controls: 0 for no effect and ±100 for the full control effect.

| Compound | activation |
| --- | --- |
| N[C@@H](C(=O)N[C@@H]1C(=O)N2C(C(=O)O)=C(Cl)CC[C@H]12)c1ccccc1 | 0.478% |
| O=P(O)(O)C(O)(Cc1cnc2ccccn12)P(=O)(O)O | 0.398% |
| Cc1cccc(C)c1Nc1ncccc1C(=O)O | 0.542% |
| CNCC(O)c1ccc(OC(=O)C(C)(C)C)c(OC(=O)C(C)(C)C)c1 (configuration not stated) | -4.08% [at 39.4 µM] |
| CN[C@@H]1[C@@H](O)[C@@H](O[C@@H]2[C@@H](O)[C@H](O[C@H]3O[C@H](CN)[C@@H](O)[C@H](O)[C@H]3O)[C@@H](N)C[C@H]2NC(=O)C(O)CN)OC[C@]1(C)O (some centres not stated) | 0.141% |
| CO/N=C(\C(=O)N[C@@H]1C(=O)N2C(C(=O)O)=CCS[C@H]12)c1csc(N)n1 | 1.1% |
| CC(C)C(=O)OCC(=O)[C@@]12O[C@H](C3CCCCC3)O[C@@H]1C[C@H]1[C@@H]3CCC4=CC(=O)C=C[C@]4(C)[C@H]3[C@@H](O)C[C@@]12C | -7.9% |
| O=C(O)CCC/C=C\C[C@@H]1[C@@H](/C=C/[C@@H](O)COc2cccc(Cl)c2)[C@H](O)C[C@@H]1O | 1.7% |
| CC[C@H]1NC(=O)[C@@H](NC(=O)c2ncccc2O)[C@@H](C)OC(=O)[C@H](c2ccccc2)NC(=O)[C@@H]2CC(=O)CCN2C(=O)[C@H](Cc2ccccc2)N(C)C(=O)[C@@H]2CCCN2C1=O | -0.588% |
| CC(O)[C@H]1CC[C@H]2[C@@H]3CC[C@@H]4C[C@@H](O)CC[C@]4(C)[C@H]3CC[C@]12C (some centres not stated) | -0.296% |
| CC(=O)N(CC(C)C(=O)O)c1c(I)cc(I)c(N)c1I (configuration not stated) | 0.272% [at 39.4 µM] |
| CCN1C(=O)NC(c2ccccc2)C1=O (configuration not stated) | 1.03% [at 39.4 µM] |

target: Estrogen receptor (Homo sapiens) (UniProt P03372); experiment: qHTS assay to identify small molecule antagonists of the estrogen receptor alpha (ER-alpha) signaling pathway (AID 743069; active = well fitted curve in the direction sought with a large enough effect in the signal ratio in the repeat runs, not every such curve was filed as active; inconclusive = weak or mixed curves, or effect the other way; inactive = no such curve, though single readings can be large or run the other way; the % refers to the signal ratio; also: potency is read from the fitted curve at half-maximal effect); settings: HEK293 ER-alpha-UAS-bla, beta-lactamase ratio, antagonist mode; series mostly up to 69.4 µM; activity, negative = inhibition: at the top concentration
Sequence (P03372 whole entry, looked up): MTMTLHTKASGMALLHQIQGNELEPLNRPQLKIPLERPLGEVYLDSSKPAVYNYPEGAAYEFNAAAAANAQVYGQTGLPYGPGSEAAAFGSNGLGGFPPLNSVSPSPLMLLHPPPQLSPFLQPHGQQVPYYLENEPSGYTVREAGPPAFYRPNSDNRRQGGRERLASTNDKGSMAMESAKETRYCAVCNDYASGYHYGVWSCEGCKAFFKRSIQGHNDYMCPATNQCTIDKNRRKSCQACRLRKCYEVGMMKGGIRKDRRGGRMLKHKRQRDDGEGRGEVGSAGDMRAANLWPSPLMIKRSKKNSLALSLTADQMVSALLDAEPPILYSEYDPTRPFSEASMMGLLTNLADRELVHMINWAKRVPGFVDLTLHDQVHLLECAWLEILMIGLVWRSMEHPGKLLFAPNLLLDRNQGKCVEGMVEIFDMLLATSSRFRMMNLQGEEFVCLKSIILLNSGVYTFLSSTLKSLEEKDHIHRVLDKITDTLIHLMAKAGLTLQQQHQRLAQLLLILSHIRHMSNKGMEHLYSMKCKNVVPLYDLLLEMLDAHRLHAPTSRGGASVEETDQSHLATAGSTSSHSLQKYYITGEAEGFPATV
Method in brief: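 A 17beta-estradiol challenge was applied right after compound transfer to ER-alpha-UAS-bla HEK293 cells previously kept in charcoal-stripped serum. Plates stood 18 hr at 37C and 5% CO2; fluorescence was read following 2 hr FRET substrate loading at room temperature.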

| Compound | activity, negative = inhibition | Potency |
| --- | --- | --- |
| CS(=O)(=O)NC(=O)CCC/C=C\C[C@H]1C(=O)C[C@@H](O)[C@@H]1/C=C/[C@H](O)COc1ccccc1 | -15.9% |  |
| CCCCCCCCCCCCCCCCOCCOCCOCCOCCOCCOCCOCCOCCOCCOCCOCCOCCOCCOCCOCCOCCOCCOCCOCCOCCO |  | 4.25 µM [inconclusive] (active) |
| c1ccc2cc(C3=NCCN3)ccc2c1 | 6.21% |  |
| CCC[C@@H]1C[C@@H](C(=O)N[C@@H]([C@H]2O[C@H](SC)[C@H](O)[C@@H](O)[C@H]2O)[C@H](C)Cl)N(C)C1 | -3.97% |  |
| CCCCC/C=C\CCC(=O)N[C@H]1[C@H](Oc2c3cc4cc2Oc2ccc(cc2Cl)[C@@H](O[C@@H]2O[C@H](CO)[C@@H](O)[C@H](O)[C@H]2NC(C)=O)[C@@H]2NC(=O)[C@H](NC(=O)[C@@H]4NC(=O)[C@H]4NC(=O)[C@@H](Cc5ccc(c(Cl)c5)O3)NC(=O)[C@H](N)c3ccc(O)c(c3)Oc3cc(O)cc4c3)c3ccc(O)c(c3)-c3c(O[C@H]4O[C@H](CO)[C@@H](O)[C@H](O)[C@@H]4O)cc(O)cc3[C@@H](C(=O)O)NC2=O)O[C@H](CO)[C@@H](O)[C@@H]1O | -22.1% |  |
| O.O=C([O-])CC([S-])C(=O)[O-].[Au+].[Na+].[Na+] (configuration not stated) | -13.2% |  |
| C=CC1=C(C)C2=CC3=NC(=C(CC(=O)[O-])C4=NC(=C(C)C4=C([O-])[O-])C=c4[n-]c(c(C)c4CC)=CC1=N2)C(CCC(=O)[O-])C3C.[Cu+2].[Na+].[Na+].[Na+] (configuration not stated) | 15.1% |  |
| O=C1CC[C@@H](C(=O)N2CSC[C@H]2C(=O)O)N1 ([pGlu]-[Thz]-OH) | 4.67% |  |
| CN1[C@@H]2CCC[C@H]1CC(NC(=O)c1nn(C)c3ccccc13)C2 (some centres not stated) | -1.79% |  |
| COc1cc(/C=C/C(=O)N2CCN(CC(=O)N3CCCC3)CC2)cc(OC)c1OC | -8.76% |  |
| CC(=O)N[C@@H]1C(O[C@H]2O[C@H](C(=O)O)C(O)[C@H](O)[C@H]2O)[C@H](O)[C@@H](CO)O[C@H]1O[C@@H]1C(C(=O)O)O[C@@H](O[C@H]2[C@H](O)[C@@H](CO)OC(O)[C@@H]2NC(C)=O)[C@H](O)[C@H]1O (some centres not stated) | 3.73% |  |
| COC(=O)[C@H]1[C@H]2C[C@@H]3c4[nH]c5cc(OC)ccc5c4CCN3C[C@H]2C[C@@H](OC(=O)/C=C/c2cc(OC)c(OC)c(OC)c2)[C@@H]1OC | -28.9% [at 32.6 µM] |  |
| CC(C)[C@H](N)C(=O)OCC(CO)OCn1cnc2c(=O)[nH]c(N)nc21 (some centres not stated) | -3.34% |  |
| N[C@H](CCC(=O)O)C(=O)O | 17.6% |  |
| CCOC(=O)Cc1cccc(-c2cc(CCCCCCc3ccc(O[C@H]4O[C@H](COC(C)=O)[C@@H](OC(C)=O)[C@H](OC(C)=O)[C@@H]4OC(C)=O)c(-c4cccc(CC(=O)OCC)c4)c3)ccc2O[C@H]2O[C@H](COC(C)=O)[C@@H](OC(C)=O)[C@H](OC(C)=O)[C@@H]2OC(C)=O)c1 | -13.2% |  |
